Compounds with a hit are over-represented: about 8.3% of the library has one in this group of screens.
Chronic BCR inh: chronic active BCR signaling inhibition | ABC-DLBCL IkBa-CBG/CBR reporter, luminescence ratio, 4 h | Potency, µM (highest dose often 46.1 µM), actives largely listed as inhibitors | hit rate 0.05% among 340,000 | AID 493014; active means well fitted inhibition curve with a large enough effect in the signal ratio, with a control signal flat, not every such curve was filed as active; inconclusive means small, poorly fitted or top-dose-only effect, or effect the other way, or a change in a side signal; the % refers to the signal ratio
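Cell line TMD8 (human ABC DLBCL), stably expressing tet-inducible CBG68-IkBa fusion and CBR; IMDM/0.5% FBS; cpd up to 46 uM; dox induction, 4 h, 37C/5% CO2; dual luminescence; green/red ratio; MG132 control.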
MCF10A rereplic: inducers of DNA re-replication in MCF 10A breast cells; MCF 10A DNA re-replication, Hoechst nuclear intensity, 48 h; Potency, µM (titrated, usually from 46.1 µM), most hits filed as activators; hit rate 2.9% among 350,000; AID 624296; further: nearly all actives have a fitted effect of over 50% in size
RORgamma inh: inhibitors of mouse ROR gamma transcriptional activity; Drosophila S2 Gal4-RORgamma UAS-luciferase reporter, 20 h; P51450; Potency, µM (doses to about 53.6 µM), hits mostly inhibitors; hit rate 5.4% among 310,000; AID 2551; further: nearly all actives have a fitted effect of over 60% in size
Target sequence (P51450 whole entry, looked up, the tested form may be a part): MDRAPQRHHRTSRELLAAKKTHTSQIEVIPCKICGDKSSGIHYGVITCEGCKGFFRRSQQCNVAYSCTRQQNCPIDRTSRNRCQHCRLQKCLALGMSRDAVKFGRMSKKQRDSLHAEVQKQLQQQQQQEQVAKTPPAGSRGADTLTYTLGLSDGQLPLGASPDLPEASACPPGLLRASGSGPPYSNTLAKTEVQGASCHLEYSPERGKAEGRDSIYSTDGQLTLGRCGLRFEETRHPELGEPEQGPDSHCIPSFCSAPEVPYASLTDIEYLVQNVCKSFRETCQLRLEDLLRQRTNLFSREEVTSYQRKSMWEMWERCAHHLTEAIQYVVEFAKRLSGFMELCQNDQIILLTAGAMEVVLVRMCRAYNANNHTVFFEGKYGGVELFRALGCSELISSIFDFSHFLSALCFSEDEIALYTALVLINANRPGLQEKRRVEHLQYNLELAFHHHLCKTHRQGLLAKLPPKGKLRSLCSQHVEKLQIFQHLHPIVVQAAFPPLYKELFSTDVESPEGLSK
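Compounds are pin-transferred onto Drosophila Schneider cells expressing a copper-inducible Gal4–ROR gamma transactivation domain fusion. After 1 hr, copper sulfate is added to 700 uM final; luciferase is read 20 hr later.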
VP16 counter: Gal4-VP16 reporter inhibition counter-screen; Potency, µM (titrated, usually from 53.6 µM), hits mostly inhibitors; hit rate 3.5% among 310,000; Drosophila S2 Gal4-VP16 UAS-luciferase, luminescence, 20 h;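 further: Gal4-VP16 expression switched on by copper sulfate through the metallothionein promoter; nearly all actives have a fitted effect of over 50% in size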
SW480 rerep: inducers of DNA re-replication in SW480 colon cancer cells; Potency, µM (titrated, usually from 46.1 µM), hits mostly activators; SW480 DNA re-replication, Hoechst DNA content imaging, 48 h; hit rate 1.8% among 340,000; further: nearly all actives have a fitted effect of over 55% in size
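First, 250 cells per well were seeded. Next, compound or vehicle (23 nL) was pinned in, plates sat 48 hr at 37 C. Finally Hoechst was added for 40 min before fluorescence scanning.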
Giardia killer: Giardia lamblia killing; Giardia lamblia trophozoite viability; activity change, % at 7.66 µM, hits read low; hit rate 0.15% among 340,000; AID 540267; in the data active means activity change below about -80%; inconclusive means between about -30% and that limit;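 further: parasites exposed to compound for two days anaerobically before the ATP read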
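Giardia lamblia trophozoites (100 cells/well) were incubated with compounds for 48 h at 37 deg C under anaerobic conditions. Viability was read as ATP content by one-step luminescence after 15-30 min at room temperature.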
Of the large screens only hits and unclear results are named; the others gave an inactive call. Unless noted, the call rests on the fitted dose curve; in most records, active means well fitted curve in the direction sought with a large enough effect; inconclusive means small, poorly fitted or top-dose-only effect, or another doubt; inactive means no such curve, though single readings can be large; an effect the other way counts as inactive or inconclusive.

Fc1ccc(NC(=S)Nc2cccc3ccccc23)cc1F	RORgamma inh 11.2µM, VP16 counter inconclusive
Cc1cccc(NC(=S)NNC(=O)c2ccc(O)cc2O)c1C	Chronic BCR inh inconclusive, RORgamma inh 7.94µM, VP16 counter 20µM
CCCCNc1c(-c2ccc(SC(C)CC)c(OC)c2)nc2ccc(Cl)cn12 (centres undefined)	MCF10A rereplic 23.1µM, SW480 rerep 20.6µM (no result: RORgamma inh, VP16 counter)
CC(Oc1ccc2oc3ccccc3c2c1)C(=O)NC12CC3CC(CC(C3)C1)C2 (centres undefined)	MCF10A rereplic 16.4µM, RORgamma inh inconclusive, VP16 counter inconclusive, SW480 rerep inconclusive
O=C(c1cc(NC(=O)C23CC4CC(CC(C4)C2)C3)cc(NC(=O)C23CC4CC(CC(C4)C2)C3)c1)N1CCCCC1	SW480 rerep 13µM
Cc1cc(C(=O)COC(=O)c2ccc3c(c2)OCO3)c(C)n1CC1CCCO1 (centres undefined)	MCF10A rereplic inconclusive
COCCn1c(/C=C/c2ccccc2)nc2ccccc21	RORgamma inh 11.2µM, VP16 counter inconclusive
CCOC(=O)C(C(=O)OCC)c1c([N+](=O)[O-])c(=O)n2c3c(cccc13)CCC2	none
C/C(=N\NC(=S)NCc1ccccc1)c1cccc(Br)c1	RORgamma inh inconclusive
Cc1cccn2cc(-c3cccc(S(=O)(=O)N4CC(C)OC(C)C4)c3)nc12 (centres undefined)	none
Cc1ccc(S(=O)(=O)Nc2cc3c4c(c2)CCC(=O)N4CCC3)cc1	MCF10A rereplic 9.2µM (no result: RORgamma inh, VP16 counter)
CC(SC1=NCCS1)C(=O)Nc1nnc(-c2ccc(Br)cc2)s1 (centres undefined)	RORgamma inh 8.91µM, VP16 counter 10µM
O=S1(=O)OC(c2ccc(O)cc2)(c2ccc(O)cc2)c2ccccc21	none (no result: Chronic BCR inh, Giardia killer)
COc1ccccc1NC(=O)c1ccc(NC(=O)c2ccc(=O)[nH]c2)cc1	MCF10A rereplic inconclusive, SW480 rerep inconclusive (no result: RORgamma inh, VP16 counter)
Cc1noc(C)c1COc1ccc(CC(=O)NCCc2ccccn2)cc1	none
Cc1cc(C)c2oc(C(=O)N(Cc3cccs3)C3CCS(=O)(=O)C3)cc(=O)c2c1 (centres undefined)	Giardia killer inconclusive
CNC1(C)[C@H]2CC[C@H](C2)C1(C)C (some centres undefined)	none (no result: RORgamma inh, VP16 counter)
O=C1N=c2ccccc2=C1c1sc(=S)n(Cc2ccccc2Cl)c1O	SW480 rerep 16µM
O=c1[nH]c2ccccc2nc1/C=C/c1ccc(O)cc1	Chronic BCR inh inconclusive, MCF10A rereplic 8.2µM, VP16 counter inconclusive, SW480 rerep 18µM
CCOC(=O)c1[nH]c(C)c(C(=O)Nc2ccccc2F)c1C	Chronic BCR inh inconclusive, MCF10A rereplic 7.3µM, SW480 rerep 8.2µM
NS(=O)(=O)c1cc(C(=O)OCC(=O)Nc2ccc3c(c2)OCO3)ccc1Cl	none (no result: RORgamma inh, VP16 counter)
S=C(NCCc1ccccc1)Nc1ccc(Cl)cc1	Chronic BCR inh inconclusive, MCF10A rereplic inconclusive, RORgamma inh 6.3µM, VP16 counter inconclusive (no result: SW480 rerep)
S=C(NCCc1ccccc1)Nc1nccs1	none (no result: RORgamma inh, VP16 counter)
COc1ccccc1/C(C)=N/NC(=S)NCc1ccccc1	Chronic BCR inh inconclusive, RORgamma inh 3.2µM, VP16 counter 7.1µM
Nc1cccc(-c2nc3ccc(C(=O)c4ccccc4)cc3[nH]2)c1	Chronic BCR inh inconclusive, MCF10A rereplic inconclusive, SW480 rerep 18µM
CCN(CC)c1ccc(/C=C2/SC(=O)N(C(C)C)C2=O)o1	Chronic BCR inh inconclusive, MCF10A rereplic inconclusive, RORgamma inh 5.01µM, VP16 counter 2.82µM, SW480 rerep 5.17µM
Cc1ccc(NC(=O)c2c(C(F)(F)F)nn(C)c2SCc2ccc(Cl)cc2)cc1C	MCF10A rereplic inconclusive, RORgamma inh 0.447µM, SW480 rerep inconclusive
COC(=O)C/C=C\[C@@H](C)[C@@H](/C=N\OC[C@@H]1O[C@H](c2ccccc2)C=C[C@@H]1Oc1ccc(OC)cc1)OC	none (no result: Chronic BCR inh, MCF10A rereplic, SW480 rerep, Giardia killer)
CN(CCC#N)c1ccc(/C=C(\C#N)c2ccccn2)cc1	Chronic BCR inh inconclusive, MCF10A rereplic inconclusive, RORgamma inh 10µM, VP16 counter 10µM, Giardia killer inconclusive
COC(=O)[C@@H](NC(=O)O[C@@H]1C(=O)c2cc(OC)ccc2O[C@H]1c1ccc(OC)c(Br)c1)C(C)C	none (no result: Chronic BCR inh, MCF10A rereplic, SW480 rerep, Giardia killer)
CC(=O)NC(c1ccc(Cl)cc1)c1ccc2cccnc2c1O (centres undefined)	none (no result: Chronic BCR inh, RORgamma inh, VP16 counter)

Screens as filed in PubChem BioAssay.
